Data: the supplement of paper PMC6555819

Tests used:
Assay in all cases: PBM binding z-score (relative to random genomic background probes); higher = stronger binding; sequences stand for … in GC…GCGATTGACAGCGTAGAATGAAGG
[1] = system: FXR:RXRa (NR concentration 270 nM, RXRa partner concentration 90 nM)
In short: (§1)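 Custom Agilent 4×180K protein-binding microarrays carried double-stranded probes, each with a 34-nt variable region. These regions held direct-repeat seeds, single-nucleotide variants, half-site ablations and random human genomic background sequences. Ligand-free nuclear receptor dimers were incubated on the arrays for 1 h, antibodies against each partner (one per run) detected binding, and scanned fluorescence was regression-normalized. Binding z-scores take the random background probes as reference.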

[2] = system: LXRa:RXRa (NR concentration 270 nM, RXRa partner concentration 90 nM)
In short: as §1

[3] = system: LXRa homodimer (NR concentration 270 nM)
In short: as §1

[4] = system: LXRb:RXRa (NR concentration 270 nM, RXRa partner concentration 90 nM)
In short: as §1

[5] = system: LXRb homodimer (NR concentration 270 nM)
In short: as §1

[6] = system: PPARa:RXRa (NR concentration 270 nM, RXRa partner concentration 90 nM)
In short: as §1

[7] = system: PPARg:RXRa (NR concentration 180 nM, RXRa partner concentration 90 nM)
In short: as §1

[8] = system: PPARg:RXRa 270nM:90nM, anti-RXR (NR concentration 270 nM, RXRa partner concentration 90 nM)
In short: as §1

[9] = system: PPARg:RXRa 30nM:10nM, anti-RXR (NR concentration 30 nM, RXRa partner concentration 10 nM)
In short: as §1

[10] = system: PPARg:RXRa 90nM:30nM, anti-RXR (NR concentration 90 nM, RXRa partner concentration 30 nM)
In short: as §1

[11] = system: PPARg:RXRa DBDmut IVT, anti-RXR (DBD mutation: RXRa K156A/R161A, NR concentration 270 nM, RXRa partner concentration 90 nM)
In short: as §1

[12] = system: PPARg:RXRa IVT, anti-PPARg (NR concentration 270 nM, RXRa partner concentration 90 nM)
In short: as §1

[13] = system: PPARg DBDmut:RXRa IVT, anti-PPARg (DBD mutation: PPARg1 K132A/R137A, NR concentration 270 nM, RXRa partner concentration 90 nM)
In short: as §1

[14] = system: PPARg DBDmut IVT, anti-PPARg (DBD mutation: PPARg1 K132A/R137A, NR concentration 270 nM)
In short: as §1

[15] = system: PPARg homodimer (NR concentration 180 nM)
In short: as §1

[16] = system: PXR:RXRa (NR concentration 270 nM, RXRa partner concentration 90 nM)
In short: as §1

[17] = system: PXR homodimer (NR concentration 270 nM)
In short: as §1

[18] = system: RARa:RXR (NR concentration 270 nM, RXRa partner concentration 90 nM)
In short: as §1

[19] = system: RARa homodimer (NR concentration 270 nM)
In short: as §1

[20] = system: RARb:RXRa (NR concentration 270 nM, RXRa partner concentration 90 nM)
In short: as §1

Sequence	PBM binding z-score [1]	PBM binding z-score [2]	PBM binding z-score [3]	PBM binding z-score [4]	PBM binding z-score [5]	PBM binding z-score [6]	PBM binding z-score [7]	PBM binding z-score [8]	PBM binding z-score [9]	PBM binding z-score [10]	PBM binding z-score [11]	PBM binding z-score [12]	PBM binding z-score [13]	PBM binding z-score [14]	PBM binding z-score [15]	PBM binding z-score [16]	PBM binding z-score [17]	PBM binding z-score [18]	PBM binding z-score [19]	PBM binding z-score [20]
CAAACTAGGTCGAGGTCAAAGTCGGTTTGTGCCA	5.44	5.1	3.63	4.38	1.07	5.46	7.22	6.53	3.54	5.58	6.55	6.77	0.51	0.375	1.85	5.34	2.29	4.71	0.547	4.28
ATATGTAGGTTAGCTGGGGTCTTTCAGACTAGGC	1.74	0.766	0.231	1.6	0.737	2.65	2.84	2.65	0.594	1.91	6.49	5.47	0.793	0.845	0.937	1.68	0.227	0.915	0.444	0.946
AATACAGGGTTATCGTAGGCCAGAGTACGCACAG	1.75	5.85	0.204	2.68	0.3	2.55	1.75	1.35	0.668	0.954	0.539	1.12	0.626	0.739	0.97	1.59	-0.0696	1.79	0.276	1.3
CCTCGGAAGACAACAGGAGGTCAGAGCTGCCAGA	0.802	1.66	1.65	1.31	-0.201	1.62	0.36	0.247	-0.599	-0.387	-0.389	-0.416	-0.399	-1.87	1.38	1.62	0.458	2.01	0.559	1.81
GCTATTAGTTGAAAGGGCAACAGAATGATTCTCG	0.533	0.675	0.402	0.947	-0.00324	2.47	3.11	4.2	2.77	4.54	0.52	1.11	0.63	0.276	1.36	0.774	0.784	1.47	1.15	2.09
CCTCGCAGGCCAGGGTCACTCAAGCATTTCGCTT	2.11	1.69	-0.251	2.06	-0.654	3.01	0.19	1.04	-0.771	0.0823	-0.539	0.241	-0.923	-1.57	1.02	2.49	-0.431	3.1	-0.222	2.54
ATATGCAGGTTACATCCGGGTCATTCAGGCTATG	2.7	4.82	0.974	2.99	0.382	3.53	2.58	2.61	0.935	1.49	3.86	4.01	0.813	1.04	1.59	3.71	1.94	3.45	0.262	2.34
GCAACGAGGGCATTCGAGTTGATAGCATGGCGAT	0.802	1.56	-0.374	0.0313	-0.641	1.15	0.475	0.0611	-0.488	-0.307	1.69	1.13	-0.431	-0.39	-0.299	3.66	1.02	0.56	-0.554	1.69
CCTCAAAGTTCAACTAAGGTAACGTAAAGCACGC	6.89	6.33	4.64	4.52	2.85	5.12	3.17	4.09	1.44	2.86	0.946	0.996	1.12	0.201	4.29	5.71	4.04	4.47	3.41	5.33
ATCGAAAGGTCGACGAGGTGAGTATCCACCGTTT	3.97	3.28	-0.0498	2.63	0.248	4.28	2.41	3.45	0.781	2.21	0.709	1.86	0.578	0.779	1.21	2.78	0.403	3.19	0.424	3.84
CCGGCTGGGGCAAGGTTACCATAACGCACAGCCA	0.218	0.386	-0.338	0.353	-1.36	1.09	1.04	0.822	-0.299	0.627	-0.429	0.466	-1	-1.85	0.0716	0.337	-0.654	0.922	-0.728	1.64
TCAGACAGGTGAAGGTAGCTCAGGTACGCAGTCG	0.513	0.567	-0.0814	0.434	-0.218	1.02	0.481	1.75	3.33	2.65	2.37	0.501	0.112	0.071	0.349	0.216	-0.0197	0.316	0.354	1.07
CCAGACTGGTGAAAGGTAACTCAGTCTGGTACGC	-0.45	-0.241	-0.759	-0.0625	-0.842	1.46	2.67	3.83	1.66	3.26	0.00689	0.829	-0.709	-0.951	0.201	-0.0709	-0.492	0.039	-0.414	0.363
AGTCAAAGTTCAGGACGAGGTAACATAAAGCACG	4.23	4.01	1.38	2.25	0.512	3.45	4.84	4.91	2.27	4.16	-0.187	1.85	1.18	0.12	2.12	3.37	1.47	3.33	0.906	4.15
CAGCCTAGGTCAGGGCAAGTATAGGAGGAACGTT	2.01	1.35	-0.33	0.587	-1.01	2.23	1.32	1.24	-0.349	0.306	1.79	2	-0.618	-1.17	0.755	0.56	-0.274	1.19	-0.273	3.7
ACATACAGGTGAGTGAAGGTAACTCAGCTGGACG	0.866	0.707	-0.217	-0.161	-0.321	1.21	1.28	0.814	0.519	0.883	2.31	2.03	0.417	0.188	0.393	0.304	-0.247	0.687	-0.0591	0.763
ATCTCAAGGTAAAGATAGTTCAGTGAATGCAAAT	0.707	5.22	0.562	1.38	0.331	0.546	0.372	0.508	0.448	0.296	0.21	0.461	0.586	1.27	0.584	2	1.05	0.797	0.976	1.16
CAAACTAGGTCACCGGAAGATCAAAGTCCGCATG	4.71	3.6	0.641	2.62	0.598	5.66	9.41	7.49	5.48	7.48	8.57	9.02	7.41	5.5	6.16	2.27	0.35	3.33	1.83	4.28
CGAACTAGGTCATTGAGAGGACAGTGAATAGTAA	3.94	2.78	0.422	1.87	-0.333	4.37	7.29	5.99	3.89	5.45	7.95	7.8	1.23	0.676	2.27	2.36	0.174	3.08	-0.238	3.74
CGTCCAAGGTCATAGGAAGTCAGTGAAGACAGAT	6.83	5.5	1.21	3.9	0.55	5.43	4.4	4.99	1.57	3.64	3.11	3.4	0.667	-0.147	2.75	3.99	0.915	4.28	0.466	4.81
TCATATAGGTAAATGGTGAAAGTCGGTGTGGTAA	0.818	1.03	0.217	0.846	-0.047	1.6	1.54	3.44	4.15	3.96	3.92	2.4	0.569	0.625	1.49	0.445	0.609	0.554	1.52	0.243
TCTATTAGTTGATGAGGGCAACCGAAACAGCGGA	0.667	0.683	0.18	0.607	0.412	1.07	0.347	2	3.62	2.83	2.06	0.967	0.312	0.843	1	0.877	0.351	0.981	0.755	1.41
GCGACTGGGGCAAAGCAGGTTACCAGAAGGTTGG	0.766	0.129	-0.462	0.0356	-1.38	1.3	1.17	1.42	-0.461	0.594	4.49	3.54	-1.13	-0.78	0.00244	0.34	-0.469	0.321	-0.876	1.1
ATCTCTAGGTAACCAAGTACAGTGAATGCCGAAC	0.125	0.246	0.247	0.353	0.673	0.645	0.752	0.425	0.0273	0.341	3.29	3.07	1.88	1.42	0.713	0.0867	0.597	-0.0145	1.1	0.347
TATACAGAGTCAAAGGCCAGAGTACGAATGTCGA	0.1	0.487	0.0394	0.0721	0.0425	1.1	2.17	2.98	1.53	2.73	-0.677	0.809	0.657	0.798	0.172	0.3	0.152	0.733	-0.267	1.19
AGTCAAGGTTCAGGACGAGGTAACGTAAAGCACG	2.68	1.82	0.192	1.05	-0.0826	2.34	1.97	2.16	0.624	1.34	-0.591	0.701	-0.373	0.579	0.61	1.35	0.133	1.95	0.0883	2.38
TCTTGTAGATCAATAGAGGTTTAGAAAGTGCGCT	0.391	0.283	-0.272	0.00462	-0.299	0.237	-0.452	1.23	2.5	1.69	1.65	0.249	0.996	0.224	-0.539	0.49	-0.0138	0.588	0.0314	-0.311
GATACAGGGTCAGCTAGAGACCAGAGTATGGAAA	4.21	2.28	-0.37	2.36	-0.416	4.54	3.4	3.33	0.781	2.29	1.1	2.34	0.401	-0.539	1.14	1.89	0.00163	2.98	0.39	3.53
